Measured values from PubChem BioAssay AID651800 (The Scripps Research Institute Molecular Screening Center, 2012).
Out of some 360,000 compounds screened, about 1,300 (0.36%) were called active. Shown is part of a subset that was picked to be rich in actives. Values without a mark were called inactive. Rule as the data show it: active = inhibition above about 19%; inactive = the rest.

These compounds were tested on T-cell receptor (TCR) (assay: inhibitors of human TCR-CD3 interaction, primary screen, biochemical, fluorescence, TAMRA-labeled TCR probe (AID 651800;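 also: recombinant mutant TCR 2C K166C tagged with TAMRA read by polarization; 0% = receptor in buffer alone and 100% = receptor with positive control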)). Details: at 9.4 µM, hits give high values.
`CC1(C)CC(=O)C=C(NCCN2CCNCC2)C1` showed an inhibition of 5.49%.
Compound `COC(=O)c1ccc(-c2c(-c3ccccc3)ncc3cc(OC)c(OC)cc23)cc1` has an inhibition of -0.95%.
With `C/C=C/C=C/C(=O)O` the inhibition was 27.1% (active).
In the case of `COc1ccc(CNS(=O)(=O)c2cc(Br)ccc2Br)cc1`, the inhibition is reported as 1.49%.
In the case of `Cc1nc(NC(=O)C(C)(C)C)sc1[N+](=O)[O-]`, the inhibition is reported as -8.33%.
In the case of `O=C(NNC(=O)c1ccccc1O)c1ccccc1O`, the inhibition is reported as 40% (active).
`O=S(=O)(c1cccs1)N1CCCc2nc(-c3ccc(Br)cc3)ccc21` showed an inhibition of 3.53%.
Work on `Cc1ccc(C)c(NC(=O)CN(C)C(=O)COc2ccc3ccccc3c2)c1` yielded an inhibition of -2.17%.
With `Cc1ccc(N)cc1CN1CCN(c2ncc(Cc3ccccc3)cn2)CC1` the inhibition was 3.41%.
`CC(=N\NC(=O)c1cc(Br)ccc1O)/C(=N/O)C(=O)Nc1ccccc1` was tested, and the inhibition was 35.2% (active).
`COC(=O)[C@]12C[C@H](CC(=O)N3CCN(C(=O)C4CC4)CC3)C(=O)N(Cc3ccc4c(c3)OCO4)C1=C[C@H](C(C)(C)C)O[C@@H]2C` showed an inhibition of 3.03%.
`CCc1ccc(C2=CC(=O)CC(C)(C)C2=O)cc1` was tested, and the inhibition was -0.75%.
Work on `CN1C(=O)C(Br)(Br)CC1c1cccnc1` (stereo not drawn) yielded an inhibition of -8.3%.
Compound `COc1ccc(NC(=O)N(C)C[C@@H]2OCCCC[C@@H](C)Oc3ccc(NC(=O)NC4CCCCC4)cc3C(=O)N([C@H](C)CO)C[C@@H]2C)cc1` has an inhibition of 4.84%.
`CC(C)(C)c1ccc(S(=O)(=O)NCC2CCN(C(=O)C(=O)c3cc4ccccc4o3)CC2)cc1` was tested, and the inhibition was -7.28%.
Work on `CC[C@H](C)[C@H]1CNC(=O)C(=O)N1CC1CCN(CCc2ccc(OC)c(OC)c2)CC1` yielded an inhibition of 4.26%.
`CNC(=S)NNC(=O)c1ccc(N(C)C)cc1` was tested, and the inhibition was 5.64%.
With `COC(=O)C1=C(C)N(Cc2ccc(C(F)(F)F)cc2)C(=NCc2ccccc2)NC1c1ccccc1C(F)(F)F` (stereo not drawn) the inhibition was -1.22%.
For `C=CC1=CCN(S(=O)(=O)C(C)(C)C)[C@@H]1CCO`, the inhibition was 5.24%.
For `CC(C)(C)C(=O)Nc1ccc(C(=O)N/N=C/c2ccccc2OC(=O)c2ccc(Cl)cc2Cl)cc1`, the inhibition was 33.2% (active).
`C[C@@H]1CN([C@H](C)CO)C(=O)CCCn2cc(nn2)CO[C@H]1CN(C)C(=O)Nc1ccc(N2CCCCC2)cc1` showed an inhibition of -4.6%.
`CC(C)(C)n1nc(C2CC2)c(Br)c1NC(=O)c1ccccc1F` gave an inhibition of -0.36%.
In the case of `CCOC(=O)CNC(=O)N(C)[C@H]1C[C@H]2c3[nH]c4c(-c5ccc6c(c5)OCO6)cccc4c3CCN2C(=O)[C@H]1[C@H](C)O`, the inhibition is reported as -3.41%.
`CN(C)C(=O)c1cccn(Cc2cccc(C(F)(F)F)c2)c1=O` gave an inhibition of 4.33%.
Compound `COc1cccc(CNC(=O)[C@H]2CCCN2C(=O)[C@H]2CCCN2C(=O)c2cc(F)cc(F)c2)c1` has an inhibition of -6.91%.
In the case of `CCOC(=O)Cn1c2c(n(-c3ccc(F)cc3)c1=O)C=C(c1ccccc1)[C@@H](C)C(C(=O)N(C)C1CCCCC1)=C2`, the inhibition is reported as 5.23%.
For `CCOCC(=O)NCc1ccc2c(c1)cc(C)n2C`, the inhibition was 28.4% (active).
With `COCc1cc(N2CCN(C(=O)OC(C)(C)C)C[C@@H]2C)ccc1N1CCN(Cc2ccccc2)[C@H](C)C1` the inhibition was -5.69%.
Work on `O=C(NCc1ccccc1)[C@@H]1CCCN1C(=O)[C@H]1CCCN1C(=O)c1cccc(Cl)c1` yielded an inhibition of 5.36%.
`CC(C)C[C@H](NC(=O)CC1CCCC1)C(=O)N1CCC[C@H]1C(=O)NCc1ccccc1` showed an inhibition of -0.62%.
`O=C(O)c1ccc(-n2nc(-c3ccccc3)c3ccccc3c2=O)cc1` gave an inhibition of -0.55%.
For `O=[N+]([O-])c1cc(Cl)cc(/C=N/NC(=S)Nc2cc(S(=O)(=O)N3CCOCC3)ccc2Cl)c1O`, the inhibition was 41.3% (active).
Compound `COc1ccc(Cc2nnc(SCC(=O)c3cccc([N+](=O)[O-])c3)n2C)cc1` has an inhibition of 3.33%.
In the case of `Nc1[nH]c(C(=O)c2ccccc2)c(-c2ccc(Cl)cc2Cl)c1C(=O)c1ccccc1`, the inhibition is reported as 4.17%.
Work on `O=C(NNC(=O)c1cc(S(=O)(=O)N2CCCCC2)ccc1Cl)c1ccccc1O` yielded an inhibition of 16.6%.
In the case of `N#Cc1ccc(OCCCN2CCC(C(O)(c3ccccc3)c3ccccc3)CC2)c(F)c1`, the inhibition is reported as -1.37%.
`CC(=O)c1ccc(S(=O)(=O)NCC2CCN(C(=O)C(=O)c3cccs3)CC2)cc1` gave an inhibition of -11.4%.
With `COc1cccc2c1C(=O)c1c(O)c3c(c(O)c1C2=O)CC(O)(C(C)=NNC(=O)c1ccc(Cl)c(Cl)c1)CC3OC1CC(N)C(O)C(C)O1` (stereo not drawn) the inhibition was 158% (active).
`CC(=O)NCc1ccc(S(=O)(=O)NC2CCN(Cc3ccccc3)CC2)cc1` gave an inhibition of 0.98%.
Compound `COc1cccc(-c2cc(CNC(=O)[C@@H](Cc3ccccc3)NC(=O)[C@H]3O[C@@H](n4cnc(C(N)=O)n4)[C@H](O)[C@@H]3O)no2)c1` has an inhibition of 0.79%.
Work on `COCCCNC(=O)C[C@H]1C[C@@]2(C(=O)OC)C(=C[C@H](C(C)(C)C)O[C@@H]2C)N(Cc2ccc3c(c2)OCO3)C1=O` yielded an inhibition of 3.16%.
Work on `COc1cc(OC)cc(C(=O)N[C@H](C(=O)Nc2nc3ccccc3[nH]2)C(C)C)c1` yielded an inhibition of -1.15%.
With `CNC(=S)NNC(=O)c1cccn(Cc2ccccc2)c1=O` the inhibition was 45.4% (active).
`COC(=O)C1=C(C)N(Cc2ccccc2C(F)(F)F)C(=NCC2CC2)NC1c1cccc(Cl)c1` (stereo not drawn) showed an inhibition of 5.09%.
`Cc1ccc(C(=O)NNC(=O)c2ccncc2)cc1S(=O)(=O)N1CCCCC1` gave an inhibition of -4.33%.
`COc1ccc(/C(N)=N/OC(=O)CCCc2ccccc2)cc1` showed an inhibition of 3.62%.
With `CN(C)[C@@H]1C(=O)C(C(N)=O)=C(O)[C@@]2(O)C(=O)C3=C(O)c4c(O)ccc(Cl)c4[C@@H](O)[C@H]3C[C@@H]12` the inhibition was 21.1% (active).
For `COc1ccccc1CCn1cnc(-c2ccccc2)c1C(C)C`, the inhibition was 0.67%.
Compound `Brc1ccc(COCCc2cn(Cc3ccccc3)c3ccccc23)cc1` has an inhibition of -0.9%.
`O=C1C(Cc2ccc(O)cc2)NC(=S)N1Cc1ccccc1` (stereo not drawn) was tested, and the inhibition was 25.9% (active).
`COCCOC(=O)c1sc(=S)n(CCOC)c1N` was tested, and the inhibition was 38.1% (active).
`Nc1ccn([C@@H]2O[C@H](C(=O)N[C@H]3CCCCNC3=O)[C@@H](O)[C@H]2O)c(=O)n1` showed an inhibition of 1.09%.
For `O=C(O)Cn1cnc2c(NCc3ccccc3)ncnc21`, the inhibition was -4.94%.
